Source: PubChem
This excerpt belongs to a sample that is enriched for hits.
Ub-GFP proteasome = inhibits proteasome, raising ubiquitin-GFP reporter fluorescence; Ubiquitin-GFP reporter cells, proteasome inhibition, GFP fluorescence; response scale: untreated = 0%, 10 µM MG-132 = 100%; Potency, µM (series often up to 45.9 µM), for the others: at the top dose activation (GFP accumulation), most hits filed as activators; 67,000 tested, under 10 active; AID 526; active = well fitted activation curve with a large enough effect, not every such curve was filed as active; inconclusive = small, poorly fitted or top-dose-only effect, or another doubt; inactive = no such curve, though single readings can be large or run the other way; also: potency is read from the fitted curve at half-maximal effect
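Proteasome blockade was scored as a rise in GFP-expressing U2OS cells carrying a ubiquitin(G76V)-GFP construct, imaged after 4 hr compound treatment at 37 °C across a 46 uM–2.9 nM series.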
Epigenetic mod = epigenetic modulators derepressing GFP locus in mouse cells; AID 597; mouse C127i GFP locus derepression, cytometry, 30 h; 0.09% of 68,000 active; Potency, µM (highest dose often 46.1 µM), inactives show at the highest dose GFP derepression (activation); also: % of control where 0% means no effect
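Read-out is the number of GFP-positive cells, scored as fluorescent objects 20 to 120 um wide, reflecting derepression of a silenced CMV-GFP reporter in murine C127i cells after 30 h compound exposure at 37 C.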
HBB splice mod = modulators of hemoglobin beta chain splicing | 0.06% of 65,000 active | Potency, µM (doses to about 46.1 µM), for inactives: at the top dose activation, most hits filed as activators | HBB splicing reporter cell assay, activation; EGFP reporter with mutant IVS2-654 intron; response scale: normalised to 500 nM splice-correcting PNA; also: potency is read from the fitted curve at half-maximal effect; 0% is about no effect
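HeLa cells stably expressing EGFP interrupted by mutant beta-globin intron 2 (IVS2-654), 500/well in 2% FCS. Treated with compound for 2 days at 37C. Splicing correction scored as total well GFP intensity (488 nm excitation, 500-520 nm emission); 500 nM antisense PNA served as control.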
Hsp90 Hop PPI = changes Hsp90-Hop TPR2A binding signal, up or down; AlphaScreen TPR2A-His6 binding biotin-Hsp90 C-terminal peptide; Potency, µM (titrated, usually from 57 µM), inactives show at the top dose activity change, negative = inhibition; 0.44% of 71,000 active; AID 595; active = well fitted curve in either direction with a large enough effect; inconclusive = small, poorly fitted or top-dose-only effect, or another doubt; also: potency is read from the fitted curve at half-maximal effect; % is scaled to controls: 0 for no effect and ±100 for the full control effect
IkB signaling = suppresses IkB signaling in ABC-DLBCL reporter cells; AID 445; ABC-DLBCL IkBa-CBG/CBR dual luciferase ratio, 4 h; response scale: scaled: untreated 0%, proteasome inhibitor 100%; 0.04% of 110,000 active; Potency, µM (titrated, usually from 57.1 µM), for inactives: at the highest dose IkBa stabilization activation; active = well fitted curve in the direction sought with a large enough effect in the signal ratio, not every such curve was filed as active; inconclusive = small, poorly fitted or top-dose-only effect, or a change in a side signal; the % refers to the signal ratio;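 also: potency is read from the fitted curve at half-maximal effect; the direction sought is a rising ratio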
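Luminescence ratio of IκBα-fused green versus native red beetle luciferase in OCI-Ly3 cells, 4 h post-doxycycline with compound; red signal alone, scaled from basal (0%) to zero light (-100%), flagged nonspecific or cytotoxic effects.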
Hsp90 TPR2A CRC = confirmation and counter-screen of Hsp90 TPR2A co-chaperone interaction disrupters; shares compounds with Hsp90 Hop PPI; AlphaScreen TPR2A-His6 / biotin-Hsp90 peptide binding; activity, negative = inhibition, % at 40 µM or 46 µM, hits read low; 100% of 45 active;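 active = compound lowering the Hsp90 and TPR2A binding signal, whether or not the linker counterscreen also flagged it as an artifact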
Starred values were filed as active, the others as inactive; ? = inconclusive; / = no result given; [ ] = remark or other dose. Unless noted, calls follow the shape of the dose curve; as a rule, active = well fitted curve in the direction sought with a large enough effect; inconclusive = small, poorly fitted or top-dose-only effect, or another doubt; inactive = no such curve, though single readings can be large; an effect the other way counts as inactive or inconclusive.

SMILES | Ub-GFP proteasome | Epigenetic mod | HBB splice mod | Hsp90 Hop PPI | IkB signaling | Hsp90 TPR2A CRC
O=C(CSc1cccc2cccnc12)N1CCCC1 | 1% | 0.63µM* | -2% | 10µM* | 4µM* | -99*[alpha-screen platform artifact]
CCCOCc1cc(CN2CCN(c3cccc(Cl)c3)CC2)c(O)c2ncccc12 | / | / | / | / | 25% | /
O=C(Nc1cccc(C(=O)N2CCOCC2)c1)c1ncn[nH]1 | 1% | 0% | 2% | 25µM* | -3% | -83*[alpha-screen platform artifact]
CCOC(=O)CCCCC(=O)c1[nH]c(=O)[nH]c1CN1CCOCC1 | 6% | 3% | 0% | 2.5µM* | 0% | -99*[alpha-screen platform artifact]
Cc1ccc(S(=O)(=O)CCc2nnc(NC(=O)c3cnccn3)s2)cc1 | 4% | 2% | -2% | -6% | 1% | /
CN1CCN(Cc2cc(COCc3ccccc3)c3cccnc3c2O)CC1 | -8% | 6.3µM* | 1% | 1.6µM* | 6% | -100*[alpha-screen platform artifact]
CCOC(=O)CCCCC(=O)c1[nH]c(=O)[nH]c1CSc1nc(C)cc(=O)[nH]1 | 0% | 3% | 1% | 1µM* | -1% | -100*[alpha-screen platform artifact]
Cc1nnc(N2CCN(Cc3ccccc3)CC2)[nH]c1=O | 6% | 4% | -2% | -6% | -1% | /
O=C(O)CCCCCC[C@@H]1C(=O)NC(=O)N1CC[C@@H](O)C1CCCCC1 | -4% | -2% | 0% | -9% | 11% | /
O=C(N1CCCCC1)N1CCCN(C(=O)N2CCCCC2)CC1 | 2% | -3% | -1% | 1% | -1% | /
Cc1ccc(-c2noc(-c3ccc(N4CCC(C)CC4)c([N+](=O)[O-])c3)n2)cc1 | / | / | / | / | -1% | /
Nc1ncnc2nc[nH]c12.Nc1ncnc2nc[nH]c12.[Cl][Pt]([Cl])([Cl])[Cl] | 1%[9.17 µM] | 6%[9.22 µM] | 1%[9.22 µM] | -5%[11 µM] | 1%[11.4 µM] | /
Cc1ccc(-c2cc(C(F)F)nc(N3CCC(C)CC3)n2)cc1 | 2% | -1% | 1% | 25µM* | -1% | /
CCOC(=O)CCCCC(=O)c1[nH]c(=O)[nH]c1CSc1nc2ccccc2[nH]1 | 0% | 2% | 0% | 2.5µM* | 0% | -100*[alpha-screen platform artifact]
Cc1ccc(S(=O)(=O)CCc2nnc(NC(=O)c3ccccn3)s2)cc1 | -2% | 0% | 2% | 6.3µM* | 1% | -100*[alpha-screen platform artifact]
COc1ccc2nc(SCC(=O)N3CCCCCC3)c(C#N)cc2c1 | 3% | 4% | / | 6% | 3% | /
O=C(NCCCn1ccnc1)Nc1ccc(Cl)c(Cl)c1 | 2% | -2% | 0%[57.5 µM] | 7.9µM* | 1% | -98*[alpha-screen platform artifact]
O=C(O)CSc1ccc([N+](=O)[O-])cc1[N+](=O)[O-] | 0%[9.17 µM] | -2%[9.22 µM] | 2%[9.22 µM] | 0%[11 µM] | 1%[11.4 µM] | /
O=C(CN1CC(=O)Oc2ccccc21)OCC(=O)c1ccccc1 | -7% | 0% | / | 3.2µM* | 5% | -100*[alpha-screen platform artifact]
Cc1cc(C)n(-c2nnc(C)c(=O)[nH]2)n1 | -14%[9.17 µM] | -3% | 1%[0.0738 µM] | 1.6µM* | 1% | -100*[alpha-screen platform artifact]
Nc1nc(N)nc(-c2ccccn2)n1 | -5% | 2% | -2%[0.369 µM] | 7.9µM* | 0% | -99*[alpha-screen platform artifact]
COc1cc2c(C#N)c(N3CCN(c4ccccc4OC)CC3)nc(N)c2c(N)n1 | -5% | -1% | -1% | -7% | ? | /
CCOc1ccc(C(=O)CCNC(Cc2cnc[nH]2)C(=O)O)cc1 (configuration not stated) | 20%[9.17 µM] | -2% | 3%[0.0738 µM] | ? | 1% | -93*[alpha-screen platform artifact]
Cc1ccc(C[C@H](Cc2nc3ccccc3[nH]2)c2nc3ccccc3[nH]2)cc1 | -1% | 0%[9.22 µM] | / | 0% | 2%[11.4 µM] | /
Nc1ccn([C@@H]2O[C@@H](CO)[C@@H](O)[C@H]2O)c(=O)n1 | 10% | -1% | 1% | -10% | -3% | /
SMILES | Ub-GFP proteasome | Epigenetic mod | HBB splice mod | Hsp90 Hop PPI | IkB signaling | Hsp90 TPR2A CRC
Cc1ccc(S(=O)(=O)NC(=O)c2cc(C)n(CCCn3ccnc3)c2C)cc1 | 3% | 2% | 1% | 4µM* | 0% | -100*[alpha-screen platform artifact]
N#Cc1c(NC(=O)C(F)(F)F)sc2c3c(=O)c4ccccc4c(=O)c=3oc3ccccc3c12 | -6%[9.17 µM] | 0%[9.22 µM] | 2%[9.22 µM] | -6%[11 µM] | 10%[11.4 µM] | /
Cc1cc(-c2ccc(N=Nc3cc(S(=O)(=O)O)c4ccccc4c3N)c(C)c2)ccc1N=Nc1cc(S(=O)(=O)O)c2ccccc2c1N | / | / | -1% | 1.3µM* | -9% | /
OCc1ccnc2c(O)cccc12 | 0% | -3% | 1% | 3.2µM* | -1% | -100*[alpha-screen platform artifact]
CCOC(=O)CCN1C(=O)[C@H]2[C@H]3[C@H](O)[C@H](O)C/C(=N/O[C@@H]4O[C@@H](COC(C)=O)[C@@H](OC(C)=O)[C@@H](OC(C)=O)[C@H]4OC(C)=O)[C@@H]3CC[C@@H]2C1=O | / | / | 1%[9.22 µM] | / | / | /
CCOC(=O)CCCCC(=O)c1[nH]c(=O)[nH]c1CSc1nc(C)cc(C)n1 | -1%[9.17 µM] | -2% | -3%[0.0738 µM] | ? | -2% | /
